Screening data deposited in PubChem BioAssay by several laboratories.
Compounds with a hit are over-represented: about 3.5% of the library has one in this group of screens.
Myeloid diff 2: promotes myeloid progenitor differentiation | ER-HoxA9 myeloid progenitors, lysozyme-GFP differentiation, flow cytometry | 1% of 360,000 active | calls only at 10 µM | AID 624256;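 active = normalized GFP-positive differentiation at or above the plate's own cutoff, the solvent-only control mean plus 3 SD; inconclusive = no clear call, values can overlap the other calls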;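 also: cells exposed to compound for four days before flow analysis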
M1 PAM: positive allosteric modulators of human M1 muscarinic receptor; P11229; CHO-K1 hM1, Fluo-8 calcium fluorescence, ACh EC20; 0% = ACh EC20, 100% = maximal ACh; activation, % at 3 µM; 0.088% of 360,000 active; in the data active = activation above about 19%, passing the limit was not always enough
CHRM1 antagonist: human CHRM1 antagonism; P11229; AID 588852; CHO-K1 hM1, Fluo-8 calcium fluorescence, ACh EC80 antagonist; 1.3% of 360,000 active; inhibition, % at 3 µM;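 active = percent inhibition above its own plate's cutoff, namely the mean of that plate's compound wells plus 3 SD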;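 also: peak over basal fluorescence ratio during 140 s after agonist addition; 0% = ACh EC80 plus DMSO and 100% = DMSO alone without agonist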
M1 ag: activates human CHRM1 receptor; AID 588814; activation, % at 3 µM; 0.33% of 360,000 active; CHO-K1 hM1, Fluo-8 calcium fluorescence, agonist mode; 0% DMSO, 100% acetylcholine EC100;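 active = activation above the run's mean compound activation plus 3 SD, cut at about 16% in these data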;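 also: peak over basal fluorescence ratio within a 140 s kinetic read after compound addition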
ATG4B inhibitor: inhibitors of human ATG4B cysteine protease; Q9Y4P1; ATG4B cleavage of LC3-PLA2, NBD-HPC fluorescence, 1 h; inhibition, % at 8.33 µM; 0.51% of 340,000 active; in the data active = inhibition above about 40%
Target sequence (Q9Y4P1 whole entry, looked up): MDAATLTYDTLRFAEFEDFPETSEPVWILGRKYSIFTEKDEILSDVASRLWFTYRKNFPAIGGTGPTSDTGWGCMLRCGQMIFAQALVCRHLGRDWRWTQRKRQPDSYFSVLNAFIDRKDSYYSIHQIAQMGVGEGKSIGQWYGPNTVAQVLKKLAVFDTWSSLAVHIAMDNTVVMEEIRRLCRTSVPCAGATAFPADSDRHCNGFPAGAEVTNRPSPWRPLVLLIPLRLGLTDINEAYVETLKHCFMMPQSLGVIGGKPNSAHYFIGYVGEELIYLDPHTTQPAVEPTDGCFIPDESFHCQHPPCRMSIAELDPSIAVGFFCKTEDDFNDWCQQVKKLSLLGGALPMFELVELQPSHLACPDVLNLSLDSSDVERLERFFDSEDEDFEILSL
SKN-1 inh: blocks SKN-1 activity in C. elegans; C. elegans VP596 Pgst-4::GFP/RFP ratio, acrylamide-induced, 24 h; inhibition, % at 21.8 µM; 0.49% of 360,000 active; AID 624304;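 active = interference check ratio from 0.5 to 1.5 plus GFP to RFP signal ratio inhibition reaching or exceeding a fixed threshold, cut at about 30% in these data, passing the limit was not always enough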
Active calls of the source: *; i = inactive; ? = inconclusive; . = no result given; + = active, no number.

SMILES	Myeloid diff 2	M1 PAM	CHRM1 antagonist	M1 ag	ATG4B inhibitor	SKN-1 inh
c1ccc(NC2=Nc3cccc4cccc2c34)cc1	i	4	-7	-1	-10	-3
C[C@@H](NC(=O)[C@@H]1CCCN1C(=O)[C@@H]1CCCN1C(=O)c1ccccc1)c1ccccc1	i	.	.	.	.	2
Cc1cc(N2CCCC2)ccc1NC(=O)COc1ccccc1	+	-11	8	-7	-12	10
COC(=O)C12OCC34C(CC5C(C)=C(O)C(=O)CC5(C)C3C(O)C1O)OC(=O)C(OC(=O)C=C(C)C)C24 (stereo not drawn)	.	7	-19	2	6	41*
COc1cc2c(cc1OC)C(c1ccccc1)N(C(=O)CCl)CC2 (stereo not drawn)	i	5	-8	-3	-5	34*
COc1cc([N+](=O)[O-])ccc1NC(=S)NC(=O)CC(C)(C)C	i	-2	-1	-5	-8	23
CN1C[C@@H]2C(c3ccccc3)C3(c4ccccc4)CC2(C3)[C@H]1c1ccccc1 (stereo partly drawn)	i	-36	78*	-14	-14	-6
O=C(Nc1ccc(Br)c(C(F)(F)F)c1)c1ccccc1	i	-19	8	-8	14	29
Cc1ccc(S(=O)(=O)O/N=C2\CCCc3ccccc32)cc1	i	0	-20	-2	12	15
COc1cccc(NC(=O)c2ccnc(N3CCC(C(=O)NCc4cc(OC)ccc4OC)CC3)c2)c1	i	-2	1	-1	27	23
CCOc1ccc(NS(=O)(=O)c2ccc(C(=O)N3CC(C)OC(C)C3)cc2)cc1 (stereo not drawn)	i	-22	34*	55*	-1	25
CCN(CC)CCOC(=O)C(c1ccccc1)C1CCCCC1 (stereo not drawn)	i	-27	99*	-7	1	1
Brc1ccc(CNCc2cccs2)cc1	i	-8	-2	-7	-3	-1
O=C(Nc1nnc(SCc2ccc(F)cc2)s1)C1CC(=O)N(c2ccc3c(c2)OCCO3)C1 (stereo not drawn)	i	-3	6	-8	5	3
COc1ccc(/C=N/NC2=NS(=O)(=O)c3ccccc32)cc1	i	4	-9	-4	-7	4
COc1ccc(OC)c(-c2nnc3n2N=C(c2ccc(OC)c(OCC4CC4)c2)CS3)c1	+	-22	28	-10	-18	2
Cc1noc(C)c1CCC(=O)NC1CCCN(Cc2ccc(CC(C)C)cc2)C1 (stereo not drawn)	i	-22	54*	-5	10	7
Oc1ccc(/C=N/Nc2ccnc3cc(Cl)ccc23)c(O)c1	+	-3	3	-5	-3	-10
Cn1ccsc1=NC(=O)c1ccc(Cl)cc1	i	7	-4	-5	-3	43*
Cc1ccccc1NC(=S)N1CCN(c2ccccc2)CC1	i	4	-13	-2	4	-5
COc1cccc(-c2nnc(NC(=O)c3ccc(S(=O)(=O)N4CC(C)OC(C)C4)cc3)o2)c1 (stereo not drawn)	+	2	1	-2	-9	-10
CC(OC(=O)c1cccc(-n2cnnn2)c1)C(=O)NCc1ccccc1 (stereo not drawn)	i	4	-1	-2	-7	-3
c1ccc2c(c1)CC(N1CCCCC1)c1ccccc1S2 (stereo not drawn)	i	-15	11	-8	-9	-6
COc1ccc2cc(C[C@@H]3CC[C@@H](CNC(N)=O)O3)ccc2c1	i	6	-15	2	38	-1
O=C(CSc1ncccn1)NC1CCCc2ccccc21 (stereo not drawn)	i	1	-2	-2	-13	-7
SMILES	Myeloid diff 2	M1 PAM	CHRM1 antagonist	M1 ag	ATG4B inhibitor	SKN-1 inh
c1ccc2nc(N3CCOCC3)c(N3CCOCC3)nc2c1	i	-4	-13	0	-11	-1
O=C(Nc1ccc(Cl)c(-c2nc3ccccc3[nH]2)c1)c1ccc2c(c1)OCO2	+	-1	0	-6	15	8
CCOC(=O)/C(C#N)=C\c1ccc(O)c(OC)c1	i	-3	5	-5	-12	5
CCN(CC(=O)Nc1ccccc1-c1ccccc1)Cc1nc2ccccc2c(=O)[nH]1	+	4	-6	-5	1	-22
COc1ccc(Cl)cc1NC(=O)CSc1nc(NS(=O)(=O)c2ccc(C)cc2)cc(=O)[nH]1	+	23	-11	5	-6	5
C(=C\c1ccccc1)/CSc1nnc(-c2ccncc2)n1Cc1ccco1	i	3	-4	-5	-5	-7
CCOC(=O)C1CCCN(C(=O)CNC(=O)c2nn(-c3ccc(OC)c(Cl)c3)c(=O)c3ccccc23)C1 (stereo not drawn)	i	-14	22	18*	-3	-12
CCOC(=O)C1(Cc2cccc(OC)c2)CCCN(C(=O)CNC(C)=O)C1 (stereo not drawn)	i	5	-7	-2	13	3
Fc1ccc(/C=N/NC2=Nc3cccc4cccc2c34)cc1	+	-4	10	-8	-17	20
CC(C)(C)C(=O)NC(=S)NNC(=O)c1ccc(-c2ccccc2)cc1	+	-24	103*	115*	-8	-9
COCC(C)n1c(C)cc(C(=O)COC(=O)c2cccn2C)c1C (stereo not drawn)	i	7	-3	0	0	-3
c1ccc2c3c([nH]c2c1)CCNC3	i	-8	-4	27*	-3	-2
Cc1cc2ccccc2n1CCNC(=O)Cc1cccc2ccccc12	i	17	-19	-5	-11	56
COCCN=C1N[C@@H](c2ccccc2)C(C(=O)OC)=C(C)N1Cc1ccccc1	i	-1	10	-8	-2	-8
